# Measurements published in PubChem BioAssay AID743287 (Broad Institute, 2014).
# Where “and” joins values, the source holds several entries; their conditions need not be identical. Identical values can stand only once. Hit rate of the full screen: of about 370,000 compounds, about 2,300 (0.62%) were called active. This is one part of a sample in which actives are shown more often than they occur.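 Rule for the calls: active = lowest replicate activation of at least 40%, so every replicate reaches that level; inactive = the rest.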
# Test: primary screen for activators of insulin secretion dependent on glucose, INS-1E cells, GLuc reporter luminescence (AID 743287);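 note: 0% = median of neutral control wells and 100% = median of IBMX positive control wells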
# Conditions: INS-1E GLuc reporter insulin secretion, 2-3 h, at 16.6 µM, active compounds read high
row,Structure (SMILES),activation
1,Oc1c(Br)cc(/C=N/NC(=S)NCC2CCCO2)cc1Br (stereo not given),-34.5% (inactive)
2,O=C(c1cnccn1)N1CC(=O)N2[C@H](C1)[C@@H](c1ccc(C#CC3CCCCC3)cc1)[C@@H]2CO,1.34% (inactive)
3,CCCNC(=O)Nc1ccc2c(c1)OC[C@@H](C)N(CC1CCCC1)C[C@@H](C)[C@H](OC)CN(C)C2=O,-11.9% (inactive)
4,CCCNC(=O)N(C)C[C@H]1Oc2cc(C3=CCCCC3)ccc2S(=O)(=O)N([C@H](C)CO)C[C@H]1C,-12.1% (inactive)
5,CC1CCN(c2nc3c(c(=O)[nH]c(=O)n3C)n2CCCc2ccccc2)CC1,3.62% (inactive)
6,O=C(CN1CCCCCC1)Nc1ccc(Br)cc1[N+](=O)[O-],7% (inactive)
7,CCC(=O)N1C[C@@H](C)[C@H](OC)CN(C)C(=O)c2ccc(NC(=O)C3CCOCC3)cc2OC[C@@H]1C,8.65% (inactive)
8,CN1C(=O)c2cc(NC(=O)C3CCC3)ccc2OC[C@@H]2O[C@@H](CC(=O)NCc3ccccc3F)CC[C@@H]21,19.7% (inactive)
9,O=C(C1CCCCC1)N1C[C@@H]2N[C@H](C1)C2c1ccc(-c2cccc(F)c2)cc1 (stereo not given in full),22.3% (inactive) and -4.66% (inactive)
10,CCCN1Cc2cccc(C(=O)NCc3ccccc3)c2C1=O,72.4% (active)
11,O=C(COc1cccc2c1CCNC2=O)NC1CCCCC1,44.9% (active)
12,COc1cccc(-c2cnc3c(NC(C)=O)cc(-c4cccc(NC(C)=O)c4)cn23)c1,-1.53% (inactive)
13,Cc1ccc(/C=N/NC(=O)COc2ccccc2-c2ccccc2)cc1,267% (active)
14,CCCNC(=O)N1CC(=O)N2[C@H](CO)[C@H](c3ccc(C#Cc4cccc(OC)c4)cc3)[C@H]2C1,-24.3% (inactive)
15,CCc1nc2c(OCc3ccc(F)c(F)c3)cccn2c1N(C)C(=O)c1ccco1,-1.95% (inactive)
16,CC(C)(C)C(=O)c1c(N)[nH]c(C(=O)c2ccccc2)c1-c1ccc(F)cc1,0.681% (inactive)
17,CCC(=O)N1[C@@H](CO)[C@@H](c2ccc(C3=CCCC3)cc2)C12CN(C(=O)COC)C2,3.86% (inactive)
18,Cc1ccnc(NS(=O)(=O)c2ccc(NC(=O)c3oc4ccccc4c3C)cc2)n1,-7.58% (inactive)
19,CNC[C@H]1Oc2ccc(NC(=O)CCC(F)(F)F)cc2C(=O)N([C@@H](C)CO)C[C@H]1C,4.67% (inactive)
20,COc1ccccc1S(=O)(=O)N[C@H]1CC[C@@H](CC(=O)NCc2cc(F)cc(F)c2)O[C@H]1CO,6.83% (inactive)
21,CSc1ccccc1C(=O)NCc1ccccc1,-6.59% (inactive)
22,Cc1cccc(-c2ccc(C3[C@@H]4CN(C(=O)Nc5ccc(C(F)(F)F)cc5)C[C@H]3N4)cc2)c1 (stereo not given in full),763% (active)
23,O=C(CSc1nc2[nH]ncc2c(=O)[nH]1)Nc1ccc(F)cc1,5.73% (inactive)
24,C/C=C/c1ccc2c(c1)O[C@H](CN(C)C)[C@H](C)CN([C@H](C)CO)S2(=O)=O,14.9% (inactive)

row,Structure (SMILES),activation
1,CCCc1cc(=O)n2[nH]c(C)c(-c3ccc(Cl)cc3)c2n1,43.7% (active)
2,N#Cc1ccc(-c2ccc([C@@H]3[C@H]4CNC[C@@H]3N4Cc3ccc4c(c3)OCO4)cc2)cc1,3.4% (inactive)
3,N#Cc1ccc(-c2ccc([C@@H]3[C@H]4CNC[C@@H]3N4Cc3cc(F)ccc3F)cc2)cc1,137% (active)
4,CN(C)CC(=O)N1CC2(C1)[C@H](c1ccccc1)[C@H](CO)N2C(=O)C1CC1,10.8% (inactive)
5,C[C@H]1CN([C@@H](C)CO)C(=O)c2cccc(NC(=O)Nc3ccc(F)cc3)c2O[C@H]1CN(C)S(=O)(=O)c1cn(C)cn1,6.95% (inactive)
6,COc1cc2c(cc1OC)/C(=C/C(=O)c1ccc(NC(C)=O)cc1)NCC2,70% (active)
7,CC(=O)Nc1ccc2c(c1)CC(=O)N(C)C[C@H](C)[C@H](CN(C)S(C)(=O)=O)O2,17.7% (inactive)
8,CNC[C@H]1Oc2cc(C#CCOC)ccc2S(=O)(=O)N([C@@H](C)CO)C[C@H]1C,4.43% (inactive)
9,CCOc1ccc(CCNC(=O)COC(=O)CCS(=O)(=O)c2ccc(C)cc2)cc1OCC,54.2% (active)
10,O=C(C[C@H]1CC[C@H]2[C@@H](COC[C@@H](O)CN2S(=O)(=O)c2ccc(Cl)cc2)O1)NCCN1CCCCC1,17.3% (inactive)
11,CC(C)C(C(=O)NCc1ccco1)N(CC1CCCO1)C(=O)CNS(=O)(=O)c1ccc(F)cc1 (stereo not given),47.3% (active)
12,COc1ccccc1CN1[C@@H]2CNC[C@H]1C2c1ccc(-c2cccc(C#N)c2)cc1 (stereo not given in full),0.586% (inactive) and -8.29% (inactive)
13,O=C(CC(c1ccccc1)c1cc(Cl)ccc1O)NCCN1CCOCC1 (stereo not given),-15% (inactive)
14,CO[C@@H]1CN(C)C(=O)c2cc(NS(=O)(=O)CC(F)(F)F)ccc2OC[C@H](C)N(Cc2ccccn2)C[C@@H]1C,11.8% (inactive)
15,CC=CCn1c(SCCCc2ccccc2)nc2c1c(=O)[nH]c(=O)n2C,3.95% (inactive)
16,COc1ccc(C#Cc2cnc3c(c2)C(=O)N([C@H](C)CO)C[C@@H](C)[C@H](CN(C)C(=O)Nc2cccc(OC)c2)O3)cc1,6.97% (inactive)
17,Cc1cccc(-c2c(NC(=O)c3ccco3)oc3ccc(Cl)cc3c2=O)c1,-13.2% (inactive)
18,C[C@H](CO)N1C[C@H](C)[C@@H](CN(C)Cc2ccccc2)Oc2c(NC(=O)CCCCCC(=O)Nc3ccccc3N)cccc2C1=O,-7.28% (inactive)
19,COc1ccc(C2OCC3(CO2)SC(=O)NC3=O)cc1OC (stereo not given),21.8% (inactive)
20,COCCNC(=S)N(CCc1c(C)[nH]c2ccc(C)cc12)Cc1cccnc1,-2.95% (inactive)
21,CCOC(=O)c1sc2nc(C)nc(SCC(N)=O)c2c1C,13.1% (inactive)
22,Cc1cccc(C)c1NC(=O)C1CCCN1C(=O)OC(C)(C)C (stereo not given),2.21% (inactive)
23,CNC(=O)C[C@H]1CC[C@@H]2[C@H](COc3ccc(NC(=O)C(C)C)cc3C(=O)N2C)O1,4.65% (inactive)
24,O=C(COC(=O)c1cccc(Br)c1)Nc1cccc2c1C(=O)c1ccccc1C2=O,98% (active)

row,Structure (SMILES),activation
1,CCCCCc1c(-c2ccc(OC)c(OC)c2)ncn1CCc1ccccc1OC,-29.6% (inactive)
2,COc1ccc(-c2ccccc2[C@H]2[C@@H](CO)N(C(=O)c3cccnc3)[C@H]2C#N)cc1,-2.16% (inactive)
3,COc1ccccc1CNS(=O)(=O)c1cc(C(=O)NCc2ccccn2)c(Cl)cc1Cl,4.38% (inactive)
4,CCOc1ccc(NC(=O)CSc2nc3ccccc3c(=O)n2Cc2cccs2)cc1,60.2% (inactive)
5,CCOC(=O)c1sc2nc(C)nc(Nc3ccc(OC)c(OC)c3)c2c1C,15.4% (inactive)
6,O=C(Nc1ccc(CN2CCOCC2)cc1)c1cc(Cl)ccc1Cl,-0.035% (inactive)
7,CCCNC(=O)N1CCC2(CC1)CN(C(=O)c1cccnc1)[C@@H](CO)c1[nH]c3cc(OC)ccc3c12,20.9% (inactive)
8,COC(=O)C1=C(C)NC(=S)NC1c1ccc(OC)cc1 (stereo not given),140% (active)
9,COCC(=O)N(C)C[C@H]1Oc2cc(C#CC(C)C)ccc2S(=O)(=O)N([C@H](C)CO)C[C@@H]1C,1.27% (inactive)
10,Cc1ccc(S(=O)(=O)N(C)C[C@@H]2Oc3c(NC(=O)C4CCCCC4)cccc3C(=O)N([C@H](C)CO)C[C@H]2C)cc1,-9.86% (inactive)
11,Cc1nc(-c2ccc([N+](=O)[O-])cc2)c(-c2ccccc2)o1,97.9% (active)
12,COc1ccc2c3c([nH]c2c1)[C@H](CO)N(CC1CC1)CC31CN(C(=O)Nc2cccc(F)c2)C1,-17.2% (inactive)
13,CCCCc1nc(NCc2ccccc2)c(C#N)c2c1CCCC2,-17.4% (inactive)
14,CC1CN(Cc2ccccc2)C(=S)NC1=O (stereo not given),41.2% (active)
15,COc1ccc(NC(=O)N(C)C[C@H]2Oc3c(NC(=O)Nc4cccc5ccccc45)cccc3C(=O)N([C@H](C)CO)C[C@@H]2C)cc1,-5.46% (inactive)
16,COc1cccc(NC(=O)CSc2nnc(Cc3ccc(OC)c(OC)c3)o2)c1,37.6% (inactive)
17,C[C@H](CO)N1C[C@H](C)[C@H](CN(C)S(=O)(=O)c2ccccc2)Oc2ccc(NC(=O)Cn3cnnn3)cc2C1=O,12.8% (inactive)
18,O=C(C[C@H]1CC[C@H](NC(=O)CCN2CCCCC2)[C@@H](CO)O1)Nc1ccccc1,33.8% (inactive)
19,O=C(Nc1cc(F)ccc1F)N1CCCCN2[C@H](CO)[C@@H](c3ccc(-c4cccnc4)cc3)[C@@H]2C1,-2.5% (inactive)
20,C[C@@H]1CN([C@@H](C)CO)C(=O)CCCn2cc(nn2)CO[C@@H]1CN(C)S(=O)(=O)c1ccccc1C#N,4.61% (inactive)
21,CO[C@@H]1CN(C)C(=O)c2ccc(NS(=O)(=O)c3ccc(Cl)cc3)cc2OC[C@@H](C)N(C)C[C@H]1C,-6.5% (inactive) and 12.1% (inactive)
22,COc1cccc(C#Cc2cnc3c(c2)C(=O)N([C@H](C)CO)C[C@@H](C)[C@@H](CN(C)C(=O)C2CCC2)O3)c1,-5.49% (inactive)
